From PubChem BioAssay
3T3 cytotox: kills NIH 3T3 cells. NIH 3T3 viability, CellTiter-Glo ATP luminescence, 48-72 h. Potency, µM (series often up to 96.7 µM), inactives show at the top dose activity change, negative = cytotoxicity, hits mostly inhibitors. actives 4.3% (n = 94,000). AID 1345082; note: % is set by controls: 0 for no effect and ±100 for the full control effect; nearly all actives have a fitted effect of over 55% in size
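Luminescent ATP readout (CellTiter-Glo, 10 min RT) after 48 or 72 hr compound exposure of NIH 3T3 cells seeded at 400 cells/well in 1536-well format; quantitative HTS.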
HEK cytotox: HEK 293 cell cytotoxicity; HEK 293 viability, ATP luminescence (CellTiter-Glo), 48-72 h; actives 6.6% (n = 94,000); Potency, µM (titrated, usually from 115 µM), for the others: at the top dose activity change, negative = cytotoxicity, hits mostly inhibitors; note: % is set by controls: 0 for no effect and ±100 for the full control effect; nearly all actives have a fitted effect of over 60% in size
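HEK 293 cells at 250 cells/well were exposed to compounds by pintool transfer for 48 or 72 hr at 37 degree Celsius, 5% CO2. Viability was read as ATP-coupled luminescence with CellTiter-Glo after 10 min at room temperature.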
FLuc inh-1: blocks purified firefly luciferase enzyme activity | P08659 | purified P. pyralis luciferase, luminescence, biochemical | Potency, µM (top dose mostly 115 µM), most hits filed as inhibitors | actives 2.5% (n = 76,000) | AID 1347043; note: % is set by controls: 0 for no effect and ±100 for the full control effect; nearly all actives have a fitted effect of over 65% in size
Target sequence (P08659 whole entry, looked up): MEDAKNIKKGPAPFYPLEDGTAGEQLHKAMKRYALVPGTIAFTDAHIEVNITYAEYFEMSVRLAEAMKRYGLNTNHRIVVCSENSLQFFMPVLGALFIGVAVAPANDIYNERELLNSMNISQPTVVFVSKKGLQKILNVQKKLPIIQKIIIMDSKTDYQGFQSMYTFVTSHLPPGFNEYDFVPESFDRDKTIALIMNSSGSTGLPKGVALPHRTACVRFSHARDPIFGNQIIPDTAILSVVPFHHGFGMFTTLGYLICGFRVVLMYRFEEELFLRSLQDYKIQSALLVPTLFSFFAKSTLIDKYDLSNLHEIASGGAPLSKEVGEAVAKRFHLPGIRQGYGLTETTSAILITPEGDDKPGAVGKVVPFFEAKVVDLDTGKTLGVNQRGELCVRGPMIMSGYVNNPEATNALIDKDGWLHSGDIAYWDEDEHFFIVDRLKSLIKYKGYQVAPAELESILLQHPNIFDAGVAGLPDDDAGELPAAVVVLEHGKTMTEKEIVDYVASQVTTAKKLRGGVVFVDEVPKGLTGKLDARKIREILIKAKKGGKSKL
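Luminescence read by CCD imaging after purified firefly luciferase (10nM final) was added to substrate buffer holding 10uM D-luciferin and 10uM ATP, pH 7.5, pre-dosed with compound.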
hNpr1 antagonist: human Npr1 receptor antagonism. HEK293 hNpr1 GloSensor cGMP, ANP-stimulated luminescence. Potency, µM (top dose mostly 46.3 µM), inactives show at the highest dose activity change, negative = inhibition, hits mostly inhibitors. actives 1.6% (n = 76,000). AID 1347048; calls by dose curve; note: % is set by controls: 0 for no effect and ±100 for the full control effect; nearly all actives have a fitted effect of over 60% in size
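Compound pre-incubated 30 min at room temperature on GloSensor-loaded HEK293 cells stably carrying hNpr1 and the pGS-40F cGMP biosensor. Stimulation uses hNppA at 0.1 nM final; luminescence is taken at baseline and 20 min post-agonist.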
FLuc SDR -ATP: stabilizes firefly luciferase without ATP; actives 7.8% (n = 1,300); Potency, µM (highest dose often 32.7 µM), without a hit: at the highest dose activation (signal gain), most hits filed as activators; AID 1963318; Purified FLuc-C-HiBiT, Nano-Glo HiBiT luminescence, no ATP; shares compounds with FLuc inh-1; note: nearly all actives have a fitted effect of over 55% in size
FLuc SDR ATP: stabilizes firefly luciferase with ATP present. AID 1963319. purified FLuc-C-HiBiT + ATP, HiBiT complementation luminescence. shares compounds with FLuc inh-1. actives 8.7% (n = 1,300). Potency, µM (series often up to 32.7 µM), for the others: at the top dose activation (gain of signal), usual class: activators;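 note: signal reports ligand binding via conformational change of the enzyme rather than luciferase catalysis; % of control where 0% means no effect; nearly all actives have a fitted effect of over 55% in size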
FLuc inh-2: inhibitors of firefly luciferase enzymatic activity; shares compounds with FLuc inh-1; purified FLuc-C-HiBiT enzyme, luciferin luminescence; Potency, µM (titrated, usually from 32.7 µM), for the others: at the top dose activity change, negative = inhibition, hits mostly inhibitors; actives 42% (n = 1,300); AID 1963320; note: % is set by controls: 0 for no effect and ±100 for the full control effect; nearly all actives have a fitted effect of over 70% in size
Active calls of the source: *; i = inactive; ? = inconclusive; . = no result given; [ ] = dose if it differs, or a comment. Rows were chosen to be rich in hits. Some 11% of all compounds tested hit in one or more screens of this group. Unless noted, calls come from the whole dose curve; as a rule, active = well fitted curve in the direction sought with a large enough effect; inconclusive = small, poorly fitted or top-dose-only effect, or another doubt; inactive = no such curve, though single readings can be large; an effect the other way counts as inactive or inconclusive. Potency is the fitted concentration of half-maximal effect.

SMILES	3T3 cytotox	HEK cytotox	FLuc inh-1	hNpr1 antagonist	FLuc SDR -ATP	FLuc SDR ATP	FLuc inh-2
Cc1nnc(-c2cc(-c3ccsc3)ccn2)n1-c1ccccc1	?	?	i	-8.1%[70.6 µM]	.	.	.
CCOC(=O)N1CCC(N2CCCC(CCC(=O)Nc3ccc(OC)c(Cl)c3)C2)CC1 (centres undefined)	-3.5%	?	i	0.7%	.	.	.
O=C1c2cnc(-c3ccccc3OCc3ccccc3)nc2OCCN1CC1CC1	-16.8%[138 µM]	?	?	-0.8%[70.6 µM]	.	.	.
Cc1ccc(-n2ncc3c(N4CCC(Cc5ccccc5)CC4)ncnc32)cc1	.	.	.	.	16.0%	15.8%	-16.7%
CN1CCCCCCN(S(=O)(=O)c2cccs2)[C@H]2CCC[C@H]2C1=O	-7.9%	?	i	-1.9%	.	.	.
CC1(Cc2ccc3c(c2)OCO3)CCCN(C(=O)N2CCOCC2)C1 (centres undefined)	-17.2%	-28.6%	i	-6.8%	.	.	.
COc1cccc(Nc2ccnc(N3CCN([S+](=O)([O-])c4c(C)noc4C)CC3)n2)c1	-22.4%	-17.3%	.	.	.	.	.
CCn1cnnc1-c1nn(C)c2c1CN(C(=O)CCC1CCCC1)CC2	-0.4%	-17.4%	i	-2.9%	.	.	.
COc1ccc(CN2CC3(C2)C(=O)N(Cc2cccc(Cl)c2)C(=O)[C@@H]2C[C@@H](O)CN23)c2ccccc12	?	?	i	-1.3%	.	.	.
COc1ccc(NC(=O)N2CCc3c(C(=O)NCc4ccncc4)cccc32)cc1	?	?	1.26µM*	11.2µM*	12.4µM*	0.881µM*	0.624µM*
O=C(Cn1ccn2nc3c(c2c1=O)CCCC3)Nc1ccccc1	i	?	i	5.1%	.	.	.
CN(CC(O)COc1cccc(CNCCOc2ccccc2)c1)C1CCCCC1 (centres undefined)	?	?	i	7.2%	.	.	.
COc1ccc(OCc2nc3c(n2Cc2ccccc2)C(=O)N(Cc2ccccc2F)CCN3)cc1OC	?	?	i	-16.6%	.	.	.
O=C(NCCc1ccc(Cl)cc1)c1ccc2nnc(Cc3ccco3)n2c1	?	-27.9%	.	.	.	.	.
CSc1ccc(-c2nc3c([nH]2)CC(C)(C)CNC3=O)cc1	-24.2%	?	12.6µM*	-22.8%	31.5%	17.3%	?
COC(=O)CN1Cc2cc(F)ccc2N(CC(O)COc2ccc(OC)cc2)CCC1=O (centres undefined)	?	-17.5%	.	.	.	.	.
COc1ccc(-c2cn3cc(C(=O)NCCO)nc3c(=O)n2CC2CC2)c(F)c1	-14.2%	?	i	4.5%	.	.	.
Cc1noc(-c2cn(C3CCN(C(=O)C4(c5ccccc5)CC4)CC3)nn2)n1	-36.7%	-9.7%	i	-0.1%	.	.	.
Cc1c(-c2ccccc2F)[nH]c2ccc(CNC(=O)C3CCCN(C(N)=O)C3)cc12 (centres undefined)	?	?	3.55µM*	-4.5%	30.6%	?	5.56µM*
O=C1Nc2ccccc2CC12CCN(Cc1ccccc1C(F)(F)F)C2 (centres undefined)	?	?	i	-19.2%	.	.	.
O=C(Nc1ccccc1)c1cnc(-c2ccc(F)cc2)nc1-c1ccncc1	?	14.7%	i	-22.2%	.	.	.
CC(C)(C)C(=O)N1CCCC(C(=O)N2CCC(c3nc4ccncc4[nH]3)CC2)C1 (centres undefined)	-5.6%	0.4%	.	.	.	.	.
OCc1ccnc(-c2ccc(-c3ccn[nH]3)cc2)c1	-13.6%	-0.1%	10µM*	5.01µM*	22.6%	?	?
Cc1ccc(-n2ncc3c(N4CCC(Cc5ccccc5)CC4)ncnc32)cc1C	.	.	.	.	13.1%	9.0%	-1.2%
CC1CCN(C(=O)c2cc3c(s2)CCC(C(=O)O)C3)CC1 (centres undefined)	-29.7%	-9.0%	12.6µM*	0.2%	10.1%	18.6%	?
SMILES	3T3 cytotox	HEK cytotox	FLuc inh-1	hNpr1 antagonist	FLuc SDR -ATP	FLuc SDR ATP	FLuc inh-2
Cc1ccc(NC(=O)N2CCC(CCNC(=O)C3CC3)CC2)cc1	-18.8%	?	10µM*	-5.2%	?	?	?
Cc1cc(-c2cccc(COc3ccc4c(cnn4CC[S+](C)(=O)[O-])c3)c2)ccn1	25.1µM*	25.1µM*	12.6µM*	10µM*	20.2%[49.3 µM]	12.1%[49.3 µM]	?
CCCOCCNC(=O)c1c(C)noc1-c1ccc(OC(F)(F)F)cc1	-23.0%	?	i	-10.3%	.	.	.
CC(C)Oc1ccc(C(=O)Nc2ccc(-c3nc4ccccc4s3)cc2)cc1	.	.	.	.	18.1%	10.3%	3.5%
COc1cccc(C(=O)Nc2ccc(-c3nc4ccccc4s3)cc2Cl)c1	.	.	.	.	14.1%	8.6%	-1.1%
CC(=O)N1CCCC(C(=O)N2CCCC2c2nc3ccncc3[nH]2)C1 (centres undefined)	2.2%[138 µM]	0.5%[172 µM]	.	.	.	.	.
COc1ccc(NC(=O)c2cccc3c2CCN3C(=O)Nc2ccc(F)cc2)c(C)c1	-13.0%	-27.5%	2.24µM*	11.2µM*	13.1%	0.7µM*	0.556µM*
Cc1ccc(-n2ncc3c(N(C)Cc4ccccc4)ncnc32)cc1	.	.	.	.	?	?	1.57µM*
Cc1ccc(CNC(=O)N2CCC(N3C(=O)C4(CCCCC4)C3c3ccncc3)CC2)cc1 (centres undefined)	-24.5%	-26.8%	i	2.9%	.	.	.
CN(C)c1cccc(C(=O)Nc2ccc(-c3nc4ccccc4s3)cc2)c1	.	.	.	.	30.1%	?	?
Cc1ccc(OCc2nc(C3CCN(C(=O)c4ccn[nH]4)C3)no2)cc1 (centres undefined)	-26.0%	?	i	-14.8%	.	.	.
CC(C)n1cnnc1-c1nn(C)c2c1CN(C(=O)Cc1c[nH]c3ccccc13)CC2	-22.9%	?	i	1.8%	.	.	.
Cc1ccc(-c2cc(C(=O)O)n(C)c2)cc1	-28.9%	-0.2%	15.8µM*	-13.6%	10.8%	?	?
Cc1cc(CNC(=O)CC2C=CS(=O)(=O)C2)c2[nH]c(-c3ccccc3)c(C)c2c1 (centres undefined)	39.8µM*	44.7µM*	6.31µM*	-20.8%	21.4%	13.3%	?
COc1ccc(CC(=O)Nc2ccc(-c3nc4ccccc4s3)cc2Cl)cc1OC	.	.	.	.	15.5%	10.8%	-19.2%
COc1ccc(-c2noc([C@@H]3C[C@@H](O)CN3Cc3cccs3)n2)cc1	-36.2%[174 µM]	-22.5%[172 µM]	14.1µM*	-14.4%[70.6 µM]	9.6%[49.3 µM]	9.0%[49.3 µM]	?
COc1ccc(CCN2CCCC3(C2)C(=O)N(C)C(=O)N3C)cc1 (centres undefined)	-27.0%	-4.4%	.	.	.	.	.
Cc1ccc(N2CCN(C(=O)c3cc4n(n3)CC(c3ccc(Cl)cc3)OC4)CC2)cc1 (centres undefined)	?	?	i	?	.	.	.
O=[S+]1([O-])NCC2(CCN(Cc3ccsc3)CC2)Oc2ncccc21	i	i	.	.	.	.	.
